# Measured values from PubChem BioAssay (EPA / NIEHS).
# Inconclusive results are not listed. Calls of active or inactive are those of the source. How the source made its calls: active means hit-call score of the fitted dose curve at least 0.9, where 1 is the maximum; inconclusive means response in the unintended direction; inactive means score below 0.9.
# Target: human Vascular Endothelial Growth Factor Receptor 2 (VEGFR2), KDR (gene 3791) (UniProt P35968)
# Experiment: NVS_ENZ_hVEGFR2: NovaScreen (NVS) Enzymatic Assay for human Vascular Endothelial Growth Factor Receptor 2 (VEGFR2) (AID 2283230)
# Summary of the method: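 Cell-free recombinant VEGFR2 kinase, fluorescent substrate with electrophoretic mobility-shift separation; read 1 h after dosing. Screened at 25 uM in duplicate, hits to concentration-response up to 50 uM; loss-of-signal versus DMSO.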
# Sequence of human Vascular Endothelial Growth Factor Receptor 2 (VEGFR2), KDR (gene 3791) (P35968 whole entry, looked up): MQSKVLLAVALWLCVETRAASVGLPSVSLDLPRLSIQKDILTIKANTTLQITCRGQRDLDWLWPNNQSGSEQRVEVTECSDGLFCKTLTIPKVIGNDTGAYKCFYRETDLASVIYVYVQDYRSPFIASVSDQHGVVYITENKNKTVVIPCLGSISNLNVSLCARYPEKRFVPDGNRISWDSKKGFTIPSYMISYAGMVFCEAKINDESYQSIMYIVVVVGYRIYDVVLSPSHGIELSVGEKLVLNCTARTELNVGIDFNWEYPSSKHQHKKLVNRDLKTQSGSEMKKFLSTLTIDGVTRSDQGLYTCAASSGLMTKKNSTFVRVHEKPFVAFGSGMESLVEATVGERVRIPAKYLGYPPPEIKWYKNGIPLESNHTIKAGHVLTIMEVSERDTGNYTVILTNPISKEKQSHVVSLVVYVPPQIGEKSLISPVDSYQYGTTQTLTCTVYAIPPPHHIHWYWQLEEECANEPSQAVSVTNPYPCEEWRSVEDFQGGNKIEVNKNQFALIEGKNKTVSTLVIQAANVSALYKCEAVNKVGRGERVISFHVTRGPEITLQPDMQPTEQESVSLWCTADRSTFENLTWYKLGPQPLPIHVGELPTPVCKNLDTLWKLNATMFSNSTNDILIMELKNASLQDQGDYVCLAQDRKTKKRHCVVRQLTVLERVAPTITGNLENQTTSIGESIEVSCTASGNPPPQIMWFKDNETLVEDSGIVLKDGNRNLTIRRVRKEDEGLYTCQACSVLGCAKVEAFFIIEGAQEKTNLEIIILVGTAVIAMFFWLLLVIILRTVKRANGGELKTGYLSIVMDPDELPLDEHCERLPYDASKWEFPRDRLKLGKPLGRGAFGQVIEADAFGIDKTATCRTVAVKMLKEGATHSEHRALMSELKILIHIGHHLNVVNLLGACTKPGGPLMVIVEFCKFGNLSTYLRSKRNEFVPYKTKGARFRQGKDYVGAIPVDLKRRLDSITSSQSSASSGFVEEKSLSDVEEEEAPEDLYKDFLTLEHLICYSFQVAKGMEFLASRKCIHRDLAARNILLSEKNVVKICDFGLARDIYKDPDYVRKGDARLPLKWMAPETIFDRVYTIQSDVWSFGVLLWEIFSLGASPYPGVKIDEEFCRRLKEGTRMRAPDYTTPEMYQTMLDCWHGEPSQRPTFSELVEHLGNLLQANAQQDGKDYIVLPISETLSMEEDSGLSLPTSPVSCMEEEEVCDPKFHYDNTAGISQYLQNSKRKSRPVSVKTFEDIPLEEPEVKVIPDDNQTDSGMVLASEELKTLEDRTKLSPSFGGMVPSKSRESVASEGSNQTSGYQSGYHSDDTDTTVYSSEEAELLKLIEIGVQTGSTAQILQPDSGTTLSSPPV
SMILES,outcome,AC50
NC(=Nc1ccccc1)Nc1ccccc1,inactive,
CN(C)C(=O)NC1(c2ccccc2)CCN(CCC[C@]2(c3ccc(Cl)c(Cl)c3)CCCN(C(=O)c3ccccc3)C2)CC1,inactive,
CCCCCCCCCCCCCCOS(=O)(=O)O,,30.2 µM (active)
Nc1nc(Cl)nc2c1ncn2[C@H]1C[C@H](O)[C@@H](CO)O1,,4.88 µM (active)
CCCCC(CC)COC(=O)CCCCCCCC(=O)OCC(CC)CCCC (stereo unspecified),inactive,
COc1ccc(OC(F)(F)F)cc1CN[C@H]1CCCN[C@H]1c1ccccc1,inactive,
Cc1occc(=O)c1O,inactive,
CN(C)C(=O)NC1(c2ccccc2)CCN(CC[C@@]2(c3ccc(F)c(F)c3)CN(C(=O)c3ccccc3)CCO2)CC1,inactive,

# Target: sheep Cyclooxygenase-2 (Cox2), PTGS2 (gene 443460) (UniProt P79208)
# Sequence (P79208 whole entry, looked up): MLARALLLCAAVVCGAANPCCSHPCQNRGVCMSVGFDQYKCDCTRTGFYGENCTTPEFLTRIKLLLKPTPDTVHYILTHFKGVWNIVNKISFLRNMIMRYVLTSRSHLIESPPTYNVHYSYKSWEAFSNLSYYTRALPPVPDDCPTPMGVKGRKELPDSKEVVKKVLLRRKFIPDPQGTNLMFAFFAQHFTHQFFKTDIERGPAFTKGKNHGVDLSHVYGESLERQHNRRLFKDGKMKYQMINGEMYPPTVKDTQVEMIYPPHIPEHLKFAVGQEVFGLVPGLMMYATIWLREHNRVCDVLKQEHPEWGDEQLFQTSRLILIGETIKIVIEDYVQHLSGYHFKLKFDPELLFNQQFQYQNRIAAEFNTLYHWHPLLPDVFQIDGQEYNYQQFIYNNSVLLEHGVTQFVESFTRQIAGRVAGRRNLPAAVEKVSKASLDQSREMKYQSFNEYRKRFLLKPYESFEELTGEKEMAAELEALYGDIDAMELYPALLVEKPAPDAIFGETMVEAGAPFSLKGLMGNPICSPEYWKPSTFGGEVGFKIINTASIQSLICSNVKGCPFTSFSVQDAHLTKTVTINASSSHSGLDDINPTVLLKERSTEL
# Experiment: NVS_ENZ_oCOX2: NovaScreen (NVS) Enzymatic Assay for sheep Cyclooxygenase-2 (Cox2) (AID 2283231)
# Summary of the method: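 Colorimetric absorbance read-out of COX activity, taken 0.66 hour post-dosing, using native protein from sheep placenta. Single-concentration duplicate screen (25 uM), then singleton concentration-response up to 50 uM for actives.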
SMILES,outcome,AC50
Oc1ccccc1O,inactive,
CCc1nc(N)nc(N)c1-c1ccc(Cl)cc1,inactive,
CN(C)C(=O)NC1(c2ccccc2)CCN(CCC[C@]2(c3ccc(Cl)c(Cl)c3)CCCN(C(=O)c3ccccc3)C2)CC1,,4.73 µM (active)
COc1ccc(C(=O)Nc2nc3ccccc3c(NCc3ccccc3)c2C#N)cc1,,13.7 µM (active)
Cc1occc(=O)c1O,,17.6 µM (active)
CCc1cc(C2=C(C(=O)O)N(c3ccccc3C(F)(F)F)S(=O)(=O)c3ccccc32)cc2c1OCO2,,19.2 µM (active)
O=C1c2c(O)cccc2Cc2cccc(O)c21,,6.81 µM (active)
S=c1[nH]c2ccccc2s1,,9.72 µM (active)
C/C=C/c1ccc(OC)cc1,inactive,
O=NO,inactive,

# Target: rat Catechol-O-Methyl Transferase (COMT), Comt (gene 24267) (UniProt P22734)
# Sequence (P22734 whole entry, looked up): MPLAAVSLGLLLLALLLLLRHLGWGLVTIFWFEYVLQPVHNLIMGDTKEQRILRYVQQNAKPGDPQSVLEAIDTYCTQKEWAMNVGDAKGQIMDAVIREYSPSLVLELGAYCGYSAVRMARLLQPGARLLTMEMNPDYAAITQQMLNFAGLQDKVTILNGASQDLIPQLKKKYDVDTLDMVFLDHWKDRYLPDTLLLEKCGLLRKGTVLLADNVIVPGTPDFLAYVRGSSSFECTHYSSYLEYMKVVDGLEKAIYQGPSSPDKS
# Experiment: NVS_ENZ_rCOMT: NovaScreen (NVS) Enzymatic Assay for rat Catechol-O-Methyl Transferase (COMT) (AID 2283235)
# Summary of the method: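 Rat dorsal striatum extract served as COMT source; product quantified by HPLC/spectrophotometry, read at 0 h after dosing. Primary single-concentration screen at 25 uM, followed by concentration series to a 50 uM maximum.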
SMILES,outcome,AC50
Oc1ccccc1O,inactive,
CC(=O)OCC(COC(C)=O)OC(C)=O,inactive,
O=C1c2c(O)cccc2Cc2cccc(O)c21,,12.1 µM (active)

# Target: rat Constitutive Nitric Oxide Synthase (CNOS), Nos1 (gene 24598) (UniProt P29476)
# Sequence (P29476 whole entry, looked up): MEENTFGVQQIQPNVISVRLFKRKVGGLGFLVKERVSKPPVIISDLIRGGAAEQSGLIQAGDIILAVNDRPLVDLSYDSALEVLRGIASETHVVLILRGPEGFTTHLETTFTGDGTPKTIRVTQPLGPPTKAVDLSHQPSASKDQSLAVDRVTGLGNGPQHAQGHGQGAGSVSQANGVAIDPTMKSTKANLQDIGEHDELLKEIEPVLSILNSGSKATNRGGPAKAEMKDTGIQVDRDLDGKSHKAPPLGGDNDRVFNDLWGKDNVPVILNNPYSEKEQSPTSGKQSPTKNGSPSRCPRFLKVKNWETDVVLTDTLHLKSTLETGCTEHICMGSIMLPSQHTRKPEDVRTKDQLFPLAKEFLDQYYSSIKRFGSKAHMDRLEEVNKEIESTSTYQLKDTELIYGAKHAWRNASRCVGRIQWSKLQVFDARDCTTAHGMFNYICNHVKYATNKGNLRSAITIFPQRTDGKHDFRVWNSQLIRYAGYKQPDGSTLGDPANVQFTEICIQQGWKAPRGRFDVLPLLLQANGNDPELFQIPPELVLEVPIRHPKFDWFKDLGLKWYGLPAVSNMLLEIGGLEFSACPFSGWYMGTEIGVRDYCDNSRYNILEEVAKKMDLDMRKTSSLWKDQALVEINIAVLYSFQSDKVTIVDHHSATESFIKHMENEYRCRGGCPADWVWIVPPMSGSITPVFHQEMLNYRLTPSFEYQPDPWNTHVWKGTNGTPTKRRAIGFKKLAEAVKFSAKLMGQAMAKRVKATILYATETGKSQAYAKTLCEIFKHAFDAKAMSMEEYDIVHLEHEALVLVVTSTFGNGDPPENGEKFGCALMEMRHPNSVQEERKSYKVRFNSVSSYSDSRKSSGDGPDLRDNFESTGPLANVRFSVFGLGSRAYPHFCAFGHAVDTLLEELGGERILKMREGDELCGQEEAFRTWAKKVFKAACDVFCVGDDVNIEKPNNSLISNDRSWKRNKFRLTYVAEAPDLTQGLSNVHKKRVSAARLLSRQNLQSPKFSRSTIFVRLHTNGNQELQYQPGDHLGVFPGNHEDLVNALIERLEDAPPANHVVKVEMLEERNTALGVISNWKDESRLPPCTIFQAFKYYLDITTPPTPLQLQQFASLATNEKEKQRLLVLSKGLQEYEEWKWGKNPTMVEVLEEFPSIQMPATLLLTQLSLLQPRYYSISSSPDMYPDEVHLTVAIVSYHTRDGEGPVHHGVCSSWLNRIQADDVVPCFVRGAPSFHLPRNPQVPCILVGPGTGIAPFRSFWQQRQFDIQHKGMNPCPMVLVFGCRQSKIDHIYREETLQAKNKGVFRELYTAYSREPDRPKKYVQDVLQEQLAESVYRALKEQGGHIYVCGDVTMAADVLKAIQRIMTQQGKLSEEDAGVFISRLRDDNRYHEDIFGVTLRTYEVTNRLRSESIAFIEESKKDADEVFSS
# Experiment: NVS_ENZ_rCNOS: NovaScreen (NVS) Enzymatic Assay for rat Constitutive Nitric Oxide Synthase (CNOS) (AID 2283236)
# Summary of the method: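 Single 25 uM duplicate screen, then concentration series to 50 uM for chemicals meeting threshold. Rat brain membrane-derived CNOS activity detected radiometrically by filtration and scintillation counting, 1 h after compound addition; DMSO as baseline.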
SMILES,outcome,AC50
CC(=O)S[C@H](C(=O)N[C@H]1Cc2ccccc2[C@H]2CCC[C@@H](C(=O)O)N2C1=O)C(C)C,inactive,
CCC(C)N(C)C(=O)c1cc2ccccc2c(-c2ccccc2Cl)n1 (stereo unspecified),inactive,
O=C1c2c(O)cccc2Cc2cccc(O)c21,,5.47 µM (active)
S=c1[nH]c2ccccc2s1,,10.6 µM (active)
O=C(O)c1[nH]n(-c2ccc(S(=O)(=O)O)cc2)c(=O)c1N=Nc1ccc(S(=O)(=O)O)cc1,,9.33 µM (active)
